Assay results published in PubChem BioAssay AID687041 (Broad Institute, 2013).
Results with a measured potency or affinity are listed apart.

Test: endogenous miR-122 level reduction, dose response, orthogonal assay for miR-122 inhibitor project, cell-based, Huh7, RT-qPCR, dry powder (AID 687041)
Settings: Huh7 miR-122 level, 48 h; series mostly up to 35 µM; relative miR-122 level (fraction of control): at the top concentration;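 active = compounds lowering miR-122 whose fitted half-maximal concentration is at most twice the top tested dose; inconclusive = flat fit with moderate reduction, or poor fit quality; inactive = the rest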

Relative miR-122 level (fraction of control), inactive:
Cc1cc(C)c(S(=O)(=O)NC2CC3CCC2C3)c(C)c1 (stereo not drawn) 0.851
COc1ccc(C(C)(C)C)cc1S(=O)(=O)NCC1CCCO1 (stereo not drawn) 0.947
Cc1cccc(NS(=O)(=O)c2cc3c(cc2C)NC(=O)CO3)c1 0.95
Cc1cc(C(C)(C)C)cc(S(=O)(=O)NCCO)c1C 1.22
COc1cc(C)c(C(C)C)cc1S(=O)(=O)n1cnc(C)c1 0.792
Cc1cc(Cl)c(Cl)cc1S(=O)(=O)NCCCn1ccnc1 0.911
Cc1cc(C)c(C)c(S(=O)(=O)NC2CCCCC2)c1C 0.685
O=C(Nc1ccc(N2CCOCC2)c(S(=O)(=O)Nc2cc(Cl)ccc2Cl)c1)c1cccnc1 1.07
Cc1ccc(C(C)C)cc1S(=O)(=O)Nc1cccnc1 1.21
Cc1cc(C)c(S(=O)(=O)NC(C)C)c(C)c1-n1cnnn1 1.17
CCOc1ccccc1N1CCN(C(=O)c2cccc(-c3ccc(O)cc3)c2)CC1 0.555
COC(=O)c1cc(S(=O)(=O)Nc2cc(OC)cc(OC)c2)cn1C 0.972
Cc1ccc(C)c(S(=O)(=O)Nc2ccc3cn[nH]c3c2)c1 0.908
COc1ccc(S(=O)(=O)Nc2ccc(OC(F)F)cc2)c2cccnc12 1.16
O=S(=O)(c1ccc2c(c1)CCCN2)N1CCC[C@@H]2CCCC[C@H]21 0.549
CCN(CC)C(=O)CN(c1cc2c(cc1OC)oc1ccccc12)S(=O)(=O)c1ccccc1 0.384
Cc1ccc(NS(=O)(=O)c2cc(C(=O)NCc3ccccn3)ccc2Cl)cc1C 0.985
CCOc1ccc(C)cc1S(=O)(=O)NC1CCCCC1 0.698
